Data reported in article PMC12864922, “TDP-43 directly inhibits mRNA accumulation in neurites through modulation of mRNA stability”.
The full ranking holds about 9,900 sequences; the median of “r (bound/input frequency ratio)” is about 0.7, and the highest 2% start at about 6.5. This excerpt belongs to a sample that is enriched for the highest values.

B1: ENSMUSG00000043670.304|Diras1 (ssRNA)
RNA: GGGAGUUCUACAGUCCGACGAUCGCUUCGAUAUCCGCAUGCUAGUCACAAAGAGACAGAGAAGCAGAAAGAAGGCUGAAGCCAGAUGACCAAGUAGGCCGGACCCCACUGUGUUCCCUUCUGUGUGCCAGGCACAGGGAGAGCCACAGCCUGAAGCCUGAGUCUGAGCAUAGCUGAGCCCUGACCUCUAGCCAGCCCAGGGCCCCCACAGCUGCCACCUGCUCCCAAGCCCCGGGAGUGGCUCCUGGCUGGACAGGGGGUCACAGCCCUUUCUCAGGGACACACCCUGAUAGCACAAUCUCUGCUCUUGCGGUCGCACUAGUGUGGAAUUCUCGGGUGUCAAGG
B2: ENSMUSG00000029636.41|Wasf3|31:35;229:235 (ssRNA)
RNA: GGGAGUUCUACAGUCCGACGAUCGCUUCGAUAUCCGCAUGCUACACAUCCUUCUGGAUUUGUUGAGUAUUUACACACAAAUACUUAAGUGCCACAGAACACAGCACACCGUGCUGCACACCAGGAAACUCGCAGUAUUAGUGCAUCACCCUGGAACAGCAUCUUGCUUCCCUCUCAGCCGUGAGAGUCCCCUCUCCUGUCCAUCCUGAUUUGGUGGGCUUGCCACGUAUCUGCGCAGCUGCCCCACGUCAGCUCUCUGCAAGAUCACUGGCACACACACUCAGUGAUGUCUUCCAACCAGUGGCUCUUGCGGUCGCACUAGUGUGGAAUUCUCGGGUGUCAAGG
B3: ENSMUSG00000029028.57|Lrrc47 (ssRNA)
RNA: GGGAGUUCUACAGUCCGACGAUCGCUUCGAUAUCCGCAUGCUAGUAGAUCUUUGUAGGUGUAGGUAUGCUGUAGGUAUCUGGGUGUGGGUAUGCUGUAGAUGUCUGUGUAGGUGUGGAUAUGCUGUAGGUAUCUGGGUGUGCUGUAGGUGUCUGUGUGGGUGUGGGUGUGCUGUGGGUGUCUGUGUGGGUGUGCUGUAGGUGUCUGUAGGUGUGGGUAUGCUGCAGGUGUGGGUGUGCUGUAGAUCUCUAUAGGUGUGGGUGUGCUGUAGGGGUCUGUGUGGGUAUAGGUGUGGGUGUGCUGUCUCUUGCGGUCGCACUAGUGUGGAAUUCUCGGGUGUCAAGG
B4: ENSMUSG00000061578.309|Ksr2 (ssRNA)
RNA: GGGAGUUCUACAGUCCGACGAUCGCUUCGAUAUCCGCAUGCUAAAGUAAGAGAGGAGAGAGCCAGGGAGGGCUGAAGCUCUGGGACCCUGAAGUGUCCCCCGGGAACUGGGACUCACUCAUCUUCUCCUGUUUGUAGCUCAAUGACCCAGUGGGUCACAGUUCUAGGCGCUCCAAGGAAGCCAGGGGAGGGGGACUCCUCAGGAAGGAGUGACCAGUCACCUGCCUCCCAGGGUUCUGCCUUGCCCUUAAGCUAGGGUCCUUCAAGCAUCCACAGACUUAGAGUGUGGUGGUAACAUGCUUGUCUCUUGCGGUCGCACUAGUGUGGAAUUCUCGGGUGUCAAGG
B5: ENSMUSG00000032194.287|Kank2 (ssRNA)
RNA: GGGAGUUCUACAGUCCGACGAUCGCUUCGAUAUCCGCAUGCUAGUGGACGGAUGAGUGUGGGGUGGGUGGAUGGAUAAAUGAGCAAUGGAUGAGAAACUGGGUUGGCUGGUGGGUAGAUGUCAUGAUGGAGUCUUUGCACGUGUAUGAAACAGAAAACCAAACUUCAGGACAGACAGCUGCUGGUGUCUCUGGAUGCUCACAGCCUAGGGCACAUUUGAAAGGUCGUGCUCUGAGCUGAGCCCUGAGUUCCAGCCUUGUAGCCAGCAAGGGAGUUUAUUUAAGGUUCUGGAAGCAUCAGCUAUCUCUUGCGGUCGCACUAGUGUGGAAUUCUCGGGUGUCAAGG
B6: ENSMUSG00000028439.220|Fam219a (ssRNA)
RNA: GGGAGUUCUACAGUCCGACGAUCGCUUCGAUAUCCGCAUGCUAUCCCUGAGCUCCUAAGCAAUUCCCAGGCUUCUCUAGGGCUUCAGUUCUCACAACUGGAAAAUAAAGAGUAGCUGACAUCACCGACAGAGUCUUUUCAUACCAGAAGGAAUUUCUUCACAGGAGUUUCUGCAAAAGACUAUGACAUCUGUGUGUCUGUGGUCUCACGAGGUACCUGGAGGUGUAUGUGCACGGACAUGGGAAGUACGUGAAGAUUUAUUUCGGGAAAAGUGGUGUGUGUGUAGCUGUACUGGGUGUCAUGUCUCUUGCGGUCGCACUAGUGUGGAAUUCUCGGGUGUCAAGG
B7: ENSMUSG00000032194.281|Kank2 (ssRNA)
RNA: GGGAGUUCUACAGUCCGACGAUCGCUUCGAUAUCCGCAUGCUAAUGAAUGGAUGGAUGGACAGGUGGGUGGAUGGAUGGGUGGACGGAUGAGUGUGGGGUGGGUGGAUGGAUAAAUGAGCAAUGGAUGAGAAACUGGGUUGGCUGGUGGGUAGAUGUCAUGAUGGAGUCUUUGCACGUGUAUGAAACAGAAAACCAAACUUCAGGACAGACAGCUGCUGGUGUCUCUGGAUGCUCACAGCCUAGGGCACAUUUGAAAGGUCGUGCUCUGAGCUGAGCCCUGAGUUCCAGCCUUGUAGCCAGCACUCUUGCGGUCGCACUAGUGUGGAAUUCUCGGGUGUCAAGG
B8: ENSMUSG00000032194.230|Kank2 (ssRNA)
RNA: GGGAGUUCUACAGUCCGACGAUCGCUUCGAUAUCCGCAUGCUACUCCCUGUCGUAUCCAGAUCACAGCUGAACCCACUGGGCCUUGGCGCCAAACCUCAGCAGGGCAGCAUUGAGACUCAUGGACUAAAGGAAAGUGUUCACUCUUCUAGACAAGUGGGUCUCUUGGUUUGAUGGAGUCUUACUCCGCUUGAGUUUUGUAGAAGGGGUUUGUCUAAGGCAUAGAGGCUUGGUUGGCAUAAGAAAAUAAGAUGGACAGAUGGAUGGGUGGAUGGAUGGAUGGCUGAUUGAGUGGGUGGGUGGGUCUCUUGCGGUCGCACUAGUGUGGAAUUCUCGGGUGUCAAGG
B9: ENSMUSG00000032194.283|Kank2 (ssRNA)
RNA: GGGAGUUCUACAGUCCGACGAUCGCUUCGAUAUCCGCAUGCUAAUGGACAGGUGGGUGGAUGGAUGGGUGGACGGAUGAGUGUGGGGUGGGUGGAUGGAUAAAUGAGCAAUGGAUGAGAAACUGGGUUGGCUGGUGGGUAGAUGUCAUGAUGGAGUCUUUGCACGUGUAUGAAACAGAAAACCAAACUUCAGGACAGACAGCUGCUGGUGUCUCUGGAUGCUCACAGCCUAGGGCACAUUUGAAAGGUCGUGCUCUGAGCUGAGCCCUGAGUUCCAGCCUUGUAGCCAGCAAGGGAGUUUAUUCUCUUGCGGUCGCACUAGUGUGGAAUUCUCGGGUGUCAAGG
B10: ENSMUSG00000032194.229|Kank2 (ssRNA)
RNA: GGGAGUUCUACAGUCCGACGAUCGCUUCGAUAUCCGCAUGCUAUCAAGUCUCCCUGUCGUAUCCAGAUCACAGCUGAACCCACUGGGCCUUGGCGCCAAACCUCAGCAGGGCAGCAUUGAGACUCAUGGACUAAAGGAAAGUGUUCACUCUUCUAGACAAGUGGGUCUCUUGGUUUGAUGGAGUCUUACUCCGCUUGAGUUUUGUAGAAGGGGUUUGUCUAAGGCAUAGAGGCUUGGUUGGCAUAAGAAAAUAAGAUGGACAGAUGGAUGGGUGGAUGGAUGGAUGGCUGAUUGAGUGGGUGGCUCUUGCGGUCGCACUAGUGUGGAAUUCUCGGGUGUCAAGG
B11: ENSMUSG00000028439.219|Fam219a (ssRNA)
RNA: GGGAGUUCUACAGUCCGACGAUCGCUUCGAUAUCCGCAUGCUAGCAUUCUCCCUGAGCUCCUAAGCAAUUCCCAGGCUUCUCUAGGGCUUCAGUUCUCACAACUGGAAAAUAAAGAGUAGCUGACAUCACCGACAGAGUCUUUUCAUACCAGAAGGAAUUUCUUCACAGGAGUUUCUGCAAAAGACUAUGACAUCUGUGUGUCUGUGGUCUCACGAGGUACCUGGAGGUGUAUGUGCACGGACAUGGGAAGUACGUGAAGAUUUAUUUCGGGAAAAGUGGUGUGUGUGUAGCUGUACUGGGUGCUCUUGCGGUCGCACUAGUGUGGAAUUCUCGGGUGUCAAGG
B12: ENSMUSG00000032194.228|Kank2 (ssRNA)
RNA: GGGAGUUCUACAGUCCGACGAUCGCUUCGAUAUCCGCAUGCUAGUCCUCUCAAGUCUCCCUGUCGUAUCCAGAUCACAGCUGAACCCACUGGGCCUUGGCGCCAAACCUCAGCAGGGCAGCAUUGAGACUCAUGGACUAAAGGAAAGUGUUCACUCUUCUAGACAAGUGGGUCUCUUGGUUUGAUGGAGUCUUACUCCGCUUGAGUUUUGUAGAAGGGGUUUGUCUAAGGCAUAGAGGCUUGGUUGGCAUAAGAAAAUAAGAUGGACAGAUGGAUGGGUGGAUGGAUGGAUGGCUGAUUGAGUCUCUUGCGGUCGCACUAGUGUGGAAUUCUCGGGUGUCAAGG
B13: ENSMUSG00000032194.288|Kank2 (ssRNA)
RNA: GGGAGUUCUACAGUCCGACGAUCGCUUCGAUAUCCGCAUGCUAGGAUGAGUGUGGGGUGGGUGGAUGGAUAAAUGAGCAAUGGAUGAGAAACUGGGUUGGCUGGUGGGUAGAUGUCAUGAUGGAGUCUUUGCACGUGUAUGAAACAGAAAACCAAACUUCAGGACAGACAGCUGCUGGUGUCUCUGGAUGCUCACAGCCUAGGGCACAUUUGAAAGGUCGUGCUCUGAGCUGAGCCCUGAGUUCCAGCCUUGUAGCCAGCAAGGGAGUUUAUUUAAGGUUCUGGAAGCAUCAGCUAUGACCCACUCUUGCGGUCGCACUAGUGUGGAAUUCUCGGGUGUCAAGG
B14: ENSMUSG00000028439.221|Fam219a (ssRNA)
RNA: GGGAGUUCUACAGUCCGACGAUCGCUUCGAUAUCCGCAUGCUAAGCUCCUAAGCAAUUCCCAGGCUUCUCUAGGGCUUCAGUUCUCACAACUGGAAAAUAAAGAGUAGCUGACAUCACCGACAGAGUCUUUUCAUACCAGAAGGAAUUUCUUCACAGGAGUUUCUGCAAAAGACUAUGACAUCUGUGUGUCUGUGGUCUCACGAGGUACCUGGAGGUGUAUGUGCACGGACAUGGGAAGUACGUGAAGAUUUAUUUCGGGAAAAGUGGUGUGUGUGUAGCUGUACUGGGUGUCAUGUAUGCUGCUCUUGCGGUCGCACUAGUGUGGAAUUCUCGGGUGUCAAGG
B15: ENSMUSG00000032194.282|Kank2 (ssRNA)
RNA: GGGAGUUCUACAGUCCGACGAUCGCUUCGAUAUCCGCAUGCUAGGAUGGAUGGACAGGUGGGUGGAUGGAUGGGUGGACGGAUGAGUGUGGGGUGGGUGGAUGGAUAAAUGAGCAAUGGAUGAGAAACUGGGUUGGCUGGUGGGUAGAUGUCAUGAUGGAGUCUUUGCACGUGUAUGAAACAGAAAACCAAACUUCAGGACAGACAGCUGCUGGUGUCUCUGGAUGCUCACAGCCUAGGGCACAUUUGAAAGGUCGUGCUCUGAGCUGAGCCCUGAGUUCCAGCCUUGUAGCCAGCAAGGGAGCUCUUGCGGUCGCACUAGUGUGGAAUUCUCGGGUGUCAAGG
B16: ENSMUSG00000032194.289|Kank2 (ssRNA)
RNA: GGGAGUUCUACAGUCCGACGAUCGCUUCGAUAUCCGCAUGCUAGUGUGGGGUGGGUGGAUGGAUAAAUGAGCAAUGGAUGAGAAACUGGGUUGGCUGGUGGGUAGAUGUCAUGAUGGAGUCUUUGCACGUGUAUGAAACAGAAAACCAAACUUCAGGACAGACAGCUGCUGGUGUCUCUGGAUGCUCACAGCCUAGGGCACAUUUGAAAGGUCGUGCUCUGAGCUGAGCCCUGAGUUCCAGCCUUGUAGCCAGCAAGGGAGUUUAUUUAAGGUUCUGGAAGCAUCAGCUAUGACCCAAAGCACCUCUUGCGGUCGCACUAGUGUGGAAUUCUCGGGUGUCAAGG

biological target: TDP-43 (Homo sapiens, UniProt Q13148 1-414); test: RNA Bind-n-Seq with designed 260-mer pool; 25 mM Tris-HCl, 150 mM KCl, 3 mM MgCl2, BSA (printed 500 mg/mL), 20 units/mL SUPERase IN; pH not stated; 500 nM RNA pool, 1 h, 4 C; TDP-43 5, 50, 500 nM; high values mean tight binding; details: protein: recombinant; tags: SBP (GST cleaved off with PreScission; pGEX-GST-SBP)
Procedure, shortened: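 An in vitro-transcribed pool of 260-nt 3′ UTR oligos (500 nM) was incubated for 1 h at 4 °C with recombinant SBP-tagged TDP-43 at 5, 50 or 500 nM held on streptavidin beads. The buffer contained 25 mM Tris-HCl, 150 mM KCl, 3 mM MgCl2, BSA and SUPERase IN. Biotin-eluted bound RNA was sequenced, and binding, R, is each oligo's normalized read abundance in the bound sample over that in input.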

Chain of TDP-43 (Q13148 whole entry): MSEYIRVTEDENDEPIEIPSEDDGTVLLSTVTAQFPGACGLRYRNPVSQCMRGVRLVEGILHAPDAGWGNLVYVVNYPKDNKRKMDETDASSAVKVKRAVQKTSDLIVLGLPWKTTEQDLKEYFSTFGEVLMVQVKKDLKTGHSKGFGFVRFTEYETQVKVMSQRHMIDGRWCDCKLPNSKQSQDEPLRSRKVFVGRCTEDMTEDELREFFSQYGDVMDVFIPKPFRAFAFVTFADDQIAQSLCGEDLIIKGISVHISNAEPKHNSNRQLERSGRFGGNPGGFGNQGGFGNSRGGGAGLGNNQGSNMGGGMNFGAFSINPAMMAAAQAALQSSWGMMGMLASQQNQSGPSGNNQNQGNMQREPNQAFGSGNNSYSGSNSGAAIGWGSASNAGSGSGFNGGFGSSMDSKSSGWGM

Row | Binder | binding signal
1 | B1 | 0.472 R (bound/input frequency ratio)
2 | B2 | 0.406 R (bound/input frequency ratio)
3 | B3 | 6.24 R (bound/input frequency ratio)
4 | B4 | 1.33 R (bound/input frequency ratio)
5 | B5 | 5.94 R (bound/input frequency ratio)
6 | B6 | 6.53 R (bound/input frequency ratio)
7 | B7 | 6.24 R (bound/input frequency ratio)
8 | B8 | 4.66 R (bound/input frequency ratio)
9 | B9 | 3.66 R (bound/input frequency ratio)
10 | B10 | 4.54 R (bound/input frequency ratio)
11 | B11 | 1.85 R (bound/input frequency ratio)
12 | B12 | 7.26 R (bound/input frequency ratio)
13 | B13 | 6.68 R (bound/input frequency ratio)
14 | B14 | 2.59 R (bound/input frequency ratio)
15 | B15 | 6.52 R (bound/input frequency ratio)
16 | B16 | 3.69 R (bound/input frequency ratio)
